Screening results from PubChem.
GLP-1R agonist = activates the human GLP-1 receptor; HEK293 GLP-1R CRE-luciferase, luminescence, 4-6 h; cells express a hypersensitive GLP-1R form; Potency, µM (top dose mostly 45.6 µM), for the others: top-dose activation, most hits filed as activators; 0.007% of 380,000 active; note: potency is the fitted concentration of half-maximal effect; % of control where 0% means no effect
Target sequence (P43220 whole entry, looked up): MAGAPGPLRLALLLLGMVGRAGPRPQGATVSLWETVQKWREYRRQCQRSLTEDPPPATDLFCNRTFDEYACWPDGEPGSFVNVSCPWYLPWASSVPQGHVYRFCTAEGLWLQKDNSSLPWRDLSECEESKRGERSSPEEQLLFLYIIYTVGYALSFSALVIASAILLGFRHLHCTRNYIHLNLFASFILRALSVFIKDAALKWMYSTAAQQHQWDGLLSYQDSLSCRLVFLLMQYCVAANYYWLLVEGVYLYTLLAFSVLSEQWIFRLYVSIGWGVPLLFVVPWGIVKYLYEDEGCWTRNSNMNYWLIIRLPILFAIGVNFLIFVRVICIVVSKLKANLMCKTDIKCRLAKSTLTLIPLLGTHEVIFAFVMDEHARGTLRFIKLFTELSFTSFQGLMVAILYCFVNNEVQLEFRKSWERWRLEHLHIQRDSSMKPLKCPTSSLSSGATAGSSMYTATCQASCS
CCT modulator = modulators of cytosolic chaperonin (CCT/TRiC) activity; purified chaperonin ATPase assay, HTRF ADP detection, 30 min; activity change, % (concentration not given with the values), hits read low; 0.3% of 360,000 active; AID 651819; in the data active = activity change below about -30%; note: % is set by controls: 0 for no effect and ±100 for the full control effect
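TRiC (40 or 20 nM final, by batch activity) in 30 mM Tris pH 7.4, 100 mM KCl, 5 mM MgCl2, 1 mM DTT was treated with compound at 76 uM single dose, then 10 uM ATP, 30 min at 37 °C. ADP was read by HTRF Transcreener.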
GLP-1R inv ag = acts as inverse agonist at human GLP-1 receptor | P43220 | HEK293 GLP-1R CRE-luciferase, luminescence, 24 h; GLP-1R form is constitutively active | Potency, µM (series often up to 38.3 µM), for inactives: at the top dose activity change, negative = inhibition, usual class: inhibitors | 1.6% of 410,000 active | AID 624417; note: potency is the fitted concentration of half-maximal effect; % is set by controls: 0 for no effect and ±100 for the full control effect; nearly all actives have a fitted effect of over 55% in size
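Readout was luciferase luminescence, measured 12 min after detection reagent at room temperature. Beforehand, GLP-1R reporter HEK293 cells had sat 12 h, then received compounds for 24 hr at 37 deg C.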
uPA generation = blocks generation of uPA at the cell surface; Potency, µM (titrated, usually from 38.3 µM), without a hit: at the top dose activity change, negative = inhibition, usual class: inhibitors; cell surface uPA generation assay, qHTS; 0.31% of 330,000 active; AID 540303; active = well fitted inhibition curve with a large enough effect; inconclusive = small, poorly fitted or top-dose-only effect; inactive = no such curve, though single readings can be large or run the other way; tested in mouse RAW 264.7 cells; note: potency is the fitted concentration of half-maximal effect; % is set by controls: 0 for no effect and ±100 for the full control effect; nearly all actives have a fitted effect of over 55% in size
Mm-Cpn inhibitor = blocks the Methanococcus maripaludis chaperonin Mm-Cpn; purified Mm-Cpn ATPase, ADP Transcreener TR-FRET; Potency, µM (titrated, usually from 76.9 µM), inactives show top-dose activity, negative = inhibition, actives largely listed as inhibitors; 0.031% of 330,000 active; note: potency is the fitted concentration of half-maximal effect; % is set by controls: 0 for no effect and ±100 for the full control effect; nearly all actives have a fitted effect of over 80% in size
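Compound-treated chaperonin, 25 nM final, turns over 10 uM ATP at 37°C for 30 min following a 10 min preincubation; ADP generated competes with ADP-d2 for Eu-cryptate antibody, lowering FRET.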
HEK293 tox = cytotoxicity counter-screen for GLP-1 receptor inverse agonists | HEK293 cAMP-luciferase reporter cells, luminescence, 24 h | Potency, µM (top dose mostly 38.3 µM), without a hit: at the top dose activity change, negative = inhibition, hits mostly inhibitors | 0.13% of 410,000 active;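 note: loss of luciferase light is scored as toxicity; potency is the fitted concentration of half-maximal effect; % is set by controls: 0 for no effect and ±100 for the full control effect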
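A 23 nL compound transfer followed 12 hours of cell culture at 37 deg C; exposure then lasted 24 hr. Luciferase assay detection reagent was dispensed and plates read for luminescence after a 12 min room-temperature wait.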
* hit, by the source's call; u = inconclusive; x = no result given; [ ] = another dose, or the depositor's remark. Rows were chosen to be rich in hits. Some 2.2% of all compounds tested hit in one or more screens of this group. Unless noted, calls come from the whole dose curve; as a rule, active = well fitted curve in the direction sought with a large enough effect; inconclusive = small, poorly fitted or top-dose-only effect, or another doubt; inactive = no such curve, though single readings can be large; an effect the other way counts as inactive or inconclusive.

SMILES	GLP-1R agonist	CCT modulator	GLP-1R inv ag	uPA generation	Mm-Cpn inhibitor	HEK293 tox
COCCN(C(=O)COC(=O)C1CCC(C(C)(C)C)CC1)c1c(N)n(Cc2ccccc2)c(=O)[nH]c1=O (centres undefined)	11%	2	u	10µM*	0%	-27%
C=Cc1ccc(CSc2nc(-c3ccccc3Cl)nc3c2Cc2c(CO)cnc(C)c2O3)cc1	x	x	4%	x	x	-15%
COc1cccc(C(=O)Nc2ccccc2C(=O)OCc2cc(=O)n3nc(C4CC4)sc3n2)c1	x	x	12%	x	x	-6%
COCCn1c(C)cc(/C=C2/SC(=O)N(C(C)C(=O)OC)C2=O)c1C (centres undefined)	16%	-2	-6%	11µM*	-4%	-15%
O=C(NCc1cccc(Cl)c1)c1cnn2c1NC(c1ccco1)CC2C(F)(F)F (centres undefined)	-7%	-1	0%	x	0%	-16%
COc1ccc(-n2cc(CNCCc3ncc(C)[nH]3)c(-c3ccccc3Cl)n2)cc1	6%	-2	u	-3%	-15%	-2%
OC1(c2ccccc2)CC(c2ccccc2)c2ccccc2O1 (centres undefined)	1%	-3	11µM*	-3%	x	u
O=C(CN1CCN(Cc2ccccc2)CC1)N/N=C/c1cccnc1	-1%	-36*	7%	12%	0%	1%
CCOC(=O)c1c(C)[nH]c(C)c1S(=O)(=O)N1CCCC(C(=O)N2CCN(c3ccc(Cl)cc3)CC2)C1 (centres undefined)	x	x	u	x	x	-16%
O=C(c1cnc(N2CCN(c3ccccn3)CC2)c2ccccc12)N1CCN(c2cccc(Cl)c2)CC1	2%	1	2.2µM*	-6%	1%	-19%
N#C/C(=C\c1ccc(Cl)cc1)C(=O)NCC1CCCO1 (centres undefined)	x	x	-5%	x	x	10%
Cc1cccc2nc(CNC(=O)CC3C(=O)NCCN3Cc3cccc(F)c3)cn12 (centres undefined)	0%	-43*	14%	2%	-1%	-5%
CCc1ccc(C2=C(C)C(N3CCC(C(=O)NCCc4ccco4)CC3)=NS2(=O)=O)cc1	x	x	-8%	x	x	-9%
CCOC(=O)N1CCc2c(sc(NCc3cccc(F)c3)c2C(=O)Nc2ccc(OC)cc2OC)C1	x	x	-17%	x	x	0%
CCCn1c(=O)sc2cc(NC(=O)c3ccc(OC)c(Br)c3)ccc21	1%	x	10µM*	x	x	-31%
O=C(Nc1ccc2c(c1)N(S(=O)(=O)c1cccs1)CCC2)c1c(F)cccc1Cl	-7%	0	7.9µM*	-19%	-2%	-3%
CC1CCN(S(=O)(=O)c2ccc(NC(=O)CN3CCCC3)cc2)CC1	10%	-1	1.8µM*	5%	-5%	7%
COc1cc2c3c(c1)c(N=NC(N)=S)c(O)n3C(C)(C)C=C2C	29%	0	u	-2%	0%	0.89µM*
COc1ccc(-n2c3c(cc(C#N)c2=O)C(=O)CCC3)cc1	0%	-34*	-10%[7.66 µM]	0%	-1%	0%[7.66 µM]
CCOc1ccc(-c2nc3c(C#N)c[nH]n3c2NC2CCCC2)cc1	x	x	12%	x	x	-7%
CCCS(=O)(=O)N1CCC(C(=O)NCCOC)CC1	-2%	x	0%	x	x	-7%
CCOc1ccc(-c2ccc(SCC(=O)Nc3nnc(CC)s3)nn2)cc1	7%	1	14%	-6%	4%	-1%
COc1ccccc1NS(=O)(=O)c1cc(C(=O)N2CCN(C/C=C/c3ccccc3)CC2)ccc1C	-1%	0	10µM*	4µM*	1%	-11%
O=C(Nc1cc(Cl)cc(Cl)c1)c1cccc(OC(F)F)c1	-4%	-1	13µM*	2%	2%	-26%
COc1ccc(-c2nc3c(C(=O)NCCN(C)C)cccc3c3ccccc23)cc1	-23%	-2	10µM*	-7%	x	u
SMILES	GLP-1R agonist	CCT modulator	GLP-1R inv ag	uPA generation	Mm-Cpn inhibitor	HEK293 tox
CCc1cccc(C)c1NC(=O)c1cc(S(=O)(=O)N(C)Cc2ccccc2)ccc1F	x	x	u	x	x	0%
O=C(N/N=C/c1ccccc1)c1ccc(OCc2ccccc2)cc1	7%	-1	-11%	-14%	-2%	-8%
CCCCN(CC)C(=O)CCNS(=O)(=O)c1ccc2c(c1)c(=O)n(C)c(=O)n2C	0%	x	-6%	x	x	-20%
CCCCCCC(C)OC(=O)Nc1cccc2ccccc12 (centres undefined)	9%	-1	8.9µM*	-2%	1%	21%
CCC(C)NC(=O)CO/N=C/c1ccccc1OC(F)F (centres undefined)	3%	1	17%	-1%	1%	16%
O=C(NCC(c1ccco1)S(=O)(=O)c1ccc(Cl)cc1)c1ccccc1F (centres undefined)	x	x	-22%	x	x	-4%
CCN(C(=O)CSc1nc2ccccc2n1Cc1ccc(F)cc1Cl)c1ccccc1	x	x	u	x	x	-13%
COc1ccc(NC(=O)CC2Oc3ccc(C)cc3NC2=O)cc1Cl (centres undefined)	x	x	-3%	x	x	6%
Nc1c(-c2ccccc2)cnn1-c1cccc(Cl)c1	2%	1	u	-13%	-2%	-1%
O=C1CCCC2=C1C(c1ccc(Cl)cc1)C1C(=O)c3ccccc3C1=N2 (centres undefined)	0%	-1	0%	-5%	-3%	-29%
CCc1ccc(-n2c(N3CCN(c4cccc(Cl)c4)CC3)nc3ccccc3c2=O)cc1	x	x	u	x	x	2%
CC(Sc1nnc(CN2CCCC2)n1Cc1ccccc1)C(=O)Nc1ccc(F)cc1Cl (centres undefined)	22%	-14	5.6µM*	3%	x	-4%
CN(C)CCCO[C@@H]1[C@H]2OC(C)(C)O[C@H]2O[C@@H]1[C@H](O)CO	-5%	-88*	-12%	25%	-5%	1%
COc1ccc(CNC(=O)Cc2c(C)c3c(cc(C)c4c(C)coc43)oc2=O)cc1	x	x	6%	x	x	4%
Cc1ccc(S(=O)(=O)Nc2ccc3c(c2)C(=O)N([C@H](C)CO)C[C@H](C)[C@@H](CN(C)C(=O)NC2CCCCC2)OCCCC[C@@H](C)O3)cc1	0%	-2	u	x	x	-3%
COc1ccc(NC(=O)C2(C)Cc3c(-c4ccc(NC(C)=O)cc4)ccnc3O2)cn1 (centres undefined)	-5%	0	-8%	x	x	-24%
Cc1ccc(Cl)cc1N1CCN(C(=O)COc2cc(=O)n(C)c3ccccc23)CC1	-2%	x	-1%	x	x	0%
COc1ccc(-c2cnc(C)o2)cc1S(=O)(=O)Nc1ccc(C)c(N(C)C)c1	x	x	15%	x	x	1%
Cc1ccc(-c2cc(C(=O)Nc3nccs3)c3ccccc3n2)o1	-20%	1	10µM*	u	-2%	28%
CC1(C)CC2CC(C)(CN2/C=N/c2sc3c(c2C#N)CC(C)(C)NC3(C)C)C1 (centres undefined)	17%	-3	1.1µM*	-4%	0%	u
Cc1ccc(C2c3[nH]c4ccccc4c3CCN2C(=O)Nc2ccc(C)c(C)c2)cc1 (centres undefined)	x	x	7.9µM*	x	x	-8%
COc1ccc(Cl)cc1NC(=O)c1cc2ccc3ccc(C)[nH]c3c2n1	-4%	x	u	x	x	-17%
